High-throughput results as filed in PubChem BioAssay.
Compounds with a hit are over-represented: about 4.1% of the library has one in this group of screens.
UHRF1 MBD2 ctr = UHRF1 methylated DNA binding inhibitors, primary screen, counter-screen for MBD2 inhibitor project, biochemical, TR-FRET, human UHRF1, single concentration | E3 ubiquitin-protein ligase UHRF1 (Homo sapiens), Q96T88 | inhibition, % at 4.4 µM | UHRF1 binding to methylated oligo | AID 687016, 2013 | 370,000 compounds, 0.75% hits; in the data active = inhibition above about 21%;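 also: UHRF1 SRA domain binding a hemimethylated CpG hairpin DNA probe; 0% = median of test compound wells and 100% = reference inhibitor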
MBD2 DNA inh = inhibitors of MBD2 binding to methylated DNA, primary screen, biochemical, TR-FRET, DNA-binding domain, human; MBD2 binding to methylated oligonucleotide; inhibition, % at 4.4 µM; 370,000 compounds, 0.31% hits; AID 686964, 2013; in the data active = inhibition above about 13%
Target sequence (Q9UBB5 whole entry, looked up, the tested form may be a part): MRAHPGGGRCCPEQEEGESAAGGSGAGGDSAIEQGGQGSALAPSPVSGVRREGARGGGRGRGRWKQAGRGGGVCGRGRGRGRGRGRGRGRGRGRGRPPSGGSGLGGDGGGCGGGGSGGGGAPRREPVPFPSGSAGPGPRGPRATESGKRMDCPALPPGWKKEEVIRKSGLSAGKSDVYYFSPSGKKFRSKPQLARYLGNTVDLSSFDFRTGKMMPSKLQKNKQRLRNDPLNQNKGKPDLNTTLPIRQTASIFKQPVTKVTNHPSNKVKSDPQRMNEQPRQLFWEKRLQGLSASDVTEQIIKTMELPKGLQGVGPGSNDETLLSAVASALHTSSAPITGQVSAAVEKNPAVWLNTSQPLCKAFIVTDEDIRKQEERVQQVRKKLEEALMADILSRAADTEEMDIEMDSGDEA
PRMT1 FP inh = PRMT1 methyltransferase inhibitors, primary screen, biochemical, fluorescence polarization. Protein arginine N-methyltransferase 1 (Homo sapiens), Q99873. recombinant PRMT1, activity-based probe fluorescence polarization. inhibition, % at 2.79 µM. 370,000 compounds, 1.3% hits;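 active = inhibition above about 21% made by adding two undisclosed values, limit read from the data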
LEDGF integ inh = blockers of LEDGF/p75-dependent integrase strand transfer – biochemical, TR-FRET, high throughput, primary screen. HIV-1 integrase (with human LEDGF/p75). TR-FRET IN-LEDGF/p75 DNA integration, Eu/Cy5. inhibition, % at 3.7 µM. 370,000 compounds, 0.64% hits;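 active = inhibition above the screen-wide mean plus 3 SD, cut at about 13% in these data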;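 also: signal is the Cy5 over europium emission ratio at 671 and 618 nm; 0% = plate median of compound wells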
rCAG RNA binder = binders of r(CAG) RNA repeats, primary screen, biochemical, fluorescence. r(CAG) RNA repeat, TO-PRO-1 dye displacement fluorescence. inhibition, % at 3 µM. 370,000 compounds, 1.3% hits. AID 651821, 2012;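 active = inhibition above the plate cutoff, the mean of all test compounds on that plate plus 3 SD, cut at about 35% in these data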;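 also: 0% = DMSO alone and 100% = 100 µM mitoxantrone as full dye displacement; higher means more dye released from RNA so lower well fluorescence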
ABHD5 PLIN5 PPI = ABHD5-PLIN5 interaction inhibitors, primary screen, cell lysate, split luciferase complementation, luminescence; Perilipin-5 (Homo sapiens) + 1-acylglycerol-3-phosphate O-acyltransferase ABHD5 (Homo …; Split G. princeps luciferase complementation, 4 h; inhibition, % at 4 µM; 360,000 compounds, 0.78% hits; AID 602281, 2012;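 active = inhibition above the mean inhibition across every tested compound plus 3 SD, cut at about 22% in these data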;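 also: 0% = DMSO only wells and the 100% control is not disclosed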
ABHD5-PLIN5 conf = ABHD5-PLIN5 interaction inhibitors, confirmation, biochemical, luminescence. 2,200 compounds, 67% hits. AID 651612, 2012. inhibition, % at 4 µM. shares compounds with ABHD5 PLIN5 PPI; in the data active = inhibition above about 23%;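 also: 0% = DMSO vehicle wells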
HNF4 counter = HNF4 dimerization inhibitors, counter-screen for ABHD5-PLIN5 interaction inhibitor project, biochemical, split-luciferase complementation, luminescence; shares compounds with ABHD5 PLIN5 PPI; inhibition, % at 4 µM; 2,200 compounds, 77% hits; AID 651674, 2012;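 active = mean inhibition across replicate wells exceeding the computed hit threshold, cut at about 13% in these data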;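 also: light from luciferase halves that rejoin when HNF4 fusion proteins dimerize; 0% = DMSO only wells and the 100% control is not given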
* marks the source's active call; other numbers are inactive results; nt = no result shown.

SMILES	UHRF1 MBD2 ctr	MBD2 DNA inh	PRMT1 FP inh	LEDGF integ inh	rCAG RNA binder	ABHD5 PLIN5 PPI	ABHD5-PLIN5 conf	HNF4 counter
O=C(O)c1ccccc1NS(=O)(=O)c1ccc2c3c(cccc13)C(=O)N2	-3	-2	-3	0	12	0	nt	nt
CCCCOc1ccc(C(=O)NC2CCCCN(C(C)C)C2=O)cc1 (configuration not stated)	-3	-6	0	0	-4	nt	nt	nt
N#Cc1c(Nc2ccccc2Cl)s[nH]c1=O	-1	-2	23*	2	2	25*	44*	103*
Cc1cccc(CC(C)NC(=O)CCc2nnc(-c3ccccc3)o2)n1 (configuration not stated)	5	3	2	-10	-5	-1	nt	nt
CCN(CC)C(=O)CSc1nnc(-c2ccccn2)n1C	3	6	1	3	0	nt	nt	nt
CN(C)CCCNC(=O)c1c(N)[nH]c(C(=O)c2ccc(Br)cc2)c1-c1ccc(Br)cc1	-1	2	1	-3	2	nt	nt	nt
COc1cc(/C=C2\SC(=Nc3ccccc3)N(CCc3c[nH]c4ccccc34)C2=O)ccc1OC(C)C(=O)O (configuration not stated)	4	4	4	-3	31	-2	nt	nt
Cc1cccc(CN2[C@@H](C)[C@H](c3ccccc3)Oc3cc(Br)ccc3S2(=O)=O)c1	1	-3	0	2	5	nt	nt	nt
CCn1nnnc1SCC(=O)Nc1ccc2c(c1)OCO2	2	-3	-2	1	3	2	nt	nt
Clc1cc(Cl)cc(CNC2CCC23CCCCC3)c1 (configuration not stated)	0	-4	-1	-1	nt	nt	nt	nt
C=CCN(CC#Cc1ccccn1)Cc1ccc(OC)cc1OC	1	3	-1	4	0	nt	nt	nt
O=[N+]([O-])c1ccc(-[n+]2ccc3ccccc3c2)c([N+](=O)[O-])c1	1	2	5	2	5	29*	62*	58*
CC(C)(C)c1ccc(/C=C(\C#N)C(=O)NC2CC2)cc1	7	-3	5	-7	-4	28*	47*	35*
O=C(/C=C/c1cccnc1)c1ccc([N+](=O)[O-])cc1	-1	-1	6	5	4	57*	89*	94*
Fc1ccccc1/C=N/n1c(C2CCCCC2)n[nH]c1=S	-1	6	6	1	6	0	nt	nt
COc1ccccc1Cc1c(C(C)(C)C)nc2c3ccccc3ccn12	23*	6	1	2	5	3	nt	nt
C=C1C(=O)[C@]23C[C@H]1CCC2[C@@]1(C)C(C[C@@H]3O)[C@](C)(C(=O)OC)CC[C@@H]1OC(C)=O (some centres not stated)	0	5	24*	-5	0	78*	85*	109*
CCOC(=O)c1ccc(N=c2sc(C(=O)OC)cc(=O)n2CCCN2CCOCC2)cc1	4	4	6	4	2	42*	45*	42*
CS(=O)(=O)c1ccc(C(=O)Nc2ccc(N3CCOCC3)cc2)c(Cl)c1	0	6	3	-6	-3	-8	nt	nt
O=C(NC1(O)C(=O)c2ccccc2C1=O)c1ccc(C(F)(F)F)cc1	-2	-9	2	6	0	28*	54*	64*
